Screening results from PubChem BioAssay.
Sampled rows, rich in hits. Any-hit rate of the full collection: about 0.92%.
FadD28 FP inh: blocks FadD28 binding to the bisubstrate probe; fluorescence polarization; inhibition, % at 12.5 µM; hit rate 0.22% among 360,000; AID 588549; in the data active means inhibition above about 8.5%, passing the limit was not always enough; inconclusive means no clear call, values can overlap the other calls
Mtb bLac sens: beta-lactam sensitization of Mtb H37Rv; M. tuberculosis H37Rv growth with meropenem, percent inhibition; inhibition, % at 25 µM; hit rate 0.27% among 330,000;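 further: growth measured after seven days incubation then overnight dye step; 0% = bacteria only wells and 100% = bacteria with antibiotic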
Rv3671c protease: inhibits the M. tuberculosis serine protease Rv3671c; P9WHR9; inhibition, % at 5.96 µM; hit rate 0.048% among 320,000; AID 2606; in the data active means inhibition above about 38%;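 further: extracellular domain of Rv3671c used as enzyme; 0% = enzyme with DMSO and 100% = no enzyme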
Mtb hypoxia rep: reduces hypoxia-regulated biosensor signal in M. tuberculosis | hit rate 0.1% among 300,000 | fluorescence inhibition, % (concentration not given with the values) | M. tuberculosis hypoxia-regulated fluorescent reporter, fluorescence; in the data active means fluorescence inhibition mostly above about 23%, no sharp cut-off; inactive means mostly below about 17%
UGM FP inh: Mtb UDP-galactopyranose mutase inhibition; purified UGM, fluorescence polarization probe displacement; inhibition, % at 10 µM; hit rate 0.06% among 320,000; AID 504406; in the data active means inhibition above about 10%, passing the limit was not always enough; inconclusive means no clear call, values can overlap the other calls
Target sequence (P9WIQ1 whole entry, looked up): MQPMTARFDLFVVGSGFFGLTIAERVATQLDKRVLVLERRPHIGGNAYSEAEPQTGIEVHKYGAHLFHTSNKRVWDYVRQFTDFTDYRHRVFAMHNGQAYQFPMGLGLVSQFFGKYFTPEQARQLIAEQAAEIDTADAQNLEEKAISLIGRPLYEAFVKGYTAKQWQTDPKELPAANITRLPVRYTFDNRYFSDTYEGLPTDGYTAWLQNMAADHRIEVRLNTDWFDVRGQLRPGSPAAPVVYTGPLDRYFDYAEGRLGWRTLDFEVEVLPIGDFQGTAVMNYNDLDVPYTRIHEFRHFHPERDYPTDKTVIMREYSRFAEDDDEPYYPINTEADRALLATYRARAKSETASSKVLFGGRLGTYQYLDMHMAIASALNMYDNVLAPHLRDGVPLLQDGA
RecA splice inh: blocks M. tuberculosis RecA intein splicing | cell-free RecA intein splicing, fluorescence | AID 2221 | inhibition, % (no concentration beside the values) | P9WHJ3 | hit rate 0.75% among 290,000; in the data active means inhibition above about 30%; inconclusive means no clear call, values can overlap the other calls;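 further: 0% = vehicle wells and 100% = reference inhibitor control wells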
GFP chromophore: counter-screen GFP chromophore formation inhibition; shares compounds with RecA splice inh; AID 434968; hit rate 83% among 2,100; cell-free GFP chromophore formation, fluorescence; EC50, µM
* hit, by the source's call; ? = inconclusive; . = not tested or not shown. Unless noted, how the calls were made is not given here.

SMILES	FadD28 FP inh	Mtb bLac sens	Rv3671c protease	Mtb hypoxia rep	UGM FP inh	RecA splice inh	GFP chromophore
CCCc1[nH][nH]c(=O)c1C(c1ccc(Cl)cc1)C(C#N)C#N (stereo not drawn)	-10	6	-9	2	-1	70*	18*
COC(=O)Cc1[nH]nc2c1C(c1c[nH]c3ccccc13)C(C#N)=C(N)O2 (stereo not drawn)	-5	6	-6	9	1	86*	>38
CCc1ccc(S(=O)(=O)/N=C2\C=C(Nc3cccc(C(=O)O)c3)C(=O)c3ccccc32)cc1	3	5	-183	.	2	95*	0.42*
Cc1nnc(NC(=O)c2sc3nc(-c4cccs4)cc(C(F)(F)F)c3c2N)s1	9.4*	?	-2	.	2	-9	.
CCCc1[nH]nc2c1C(c1ccoc1)C(C#N)=C(N)O2 (stereo not drawn)	-4	4	2	5	1	61*	19*
O=C(Nc1ccc(Cl)cc1Cl)Nn1cnnc1	-3	1	1	1	-1	-3	.
CCOC(=O)C1=C(c2ccccc2)NC(N)=NC1c1ccc(OCc2ccc(Cl)cc2)c(OC)c1 (stereo not drawn)	-7	100	11	17	-4	49*	>12
O=C(Oc1cccc(-n2cnnn2)c1)c1ccco1	0	-10	10	.	-1	43*	.
Cc1[nH]nc2c1C1(CCC(c3ccccc3)CC1)C(C#N)=C(N)O2 (stereo not drawn)	4	-1	-7	4	0	77*	25*
COC(=O)c1sc(-c2ccccc2)cc1NC(C)=O	-1	7	-3	10	3	-2	.
CCCCCCCCNC(=O)/C(C#N)=C/c1ccccc1[N+](=O)[O-]	0	6	-1	-12	-4	42*	12*
Cc1ccc(Nc2cc(C)nn2-c2nc(C)cc(=O)[nH]2)cc1	1	92	0	20	3	39*	>38
O=c1oc(-c2ccc(O)c(O)c2)cc2cc(O)cc(O)c12	12*	-1	-11	.	.	.	.
CCOc1ccc(-n2c(C)cc(C(=O)CCl)c2C)cc1	-1	92	3	6	-1	48*	28*
COc1ccc(NC(=O)Nc2c(O)ccc3ccccc23)cc1	?	6	-12	6	3	59*	15*
O=C(COC(=O)c1cc([N+](=O)[O-])ccc1N1CCOCC1)Nc1c(Cl)cccc1C(F)(F)F	-4	-8	-6	9	-3	-2	.
CCC(=NCC1CCCO1)c1c(O)n(-c2ccc(OC)cc2)c(=O)[nH]c1=O (stereo not drawn)	-3	-6	-2	10	1	-1	.
COC(=O)c1ccc(NC(=O)c2nc(S(=O)(=O)Cc3cccc(C)c3)ncc2Cl)cc1	-1	3	-25	.	2	73*	0.57*
Cc1ccccc1CS(=O)(=O)c1nnc([C@H](CC(C)C)NC(=O)OC(C)(C)C)o1	0	?	2	-2	0	52*	.
COc1ccc(-c2ccc(C3C(C#N)=C(N)Oc4n[nH]c(C)c43)o2)cc1 (stereo not drawn)	-1	98	-6	6	-1	.	.
CN(CCc1cnn(C)c1)C(=O)C1CCC(=O)N(CC2CCCCC2)C1 (stereo not drawn)	0	-4	-3	4	1	46*	>38
COc1ccc(F)c(C2C(C#N)=C(N)Oc3n[nH]c(C(C)(C)C)c32)c1 (stereo not drawn)	-9	2	8	-6	0	7	.
CNC(=O)[C@@]1(Cc2ccccc2)C=CC(C)N1C(C)=O (stereo partly drawn)	.	.	.	2	.	.	.
O=C(CCN1CCN(c2ccccc2)CC1)Nc1ccccc1	-1	4	-2	-12	-1	1	.
COc1cc([N+](=O)[O-])cc(C=NNC(=O)C(O)(c2ccccc2)c2ccccc2)c1O	.	.	.	1	.	.	.
SMILES	FadD28 FP inh	Mtb bLac sens	Rv3671c protease	Mtb hypoxia rep	UGM FP inh	RecA splice inh	GFP chromophore
O=C1C=Cc2ccccc2C1=O	.	7	2	.	2	39*	9.1*
N#Cc1c(SCC(=O)Nc2nc3ccc(Br)cc3s2)sc2c(O)cc(=O)[nH]c12	0	-4	-3	.	0	.	.
Cc1n[nH]c(C)c1Sc1ccccc1N	-1	-14	0	12	1	-1	.
COC(=O)COc1ccc(C(c2c(C)[nH][nH]c2=O)c2c(C)[nH][nH]c2=O)cc1	-1	5	.	7	-1	98*	0.69*
CC(C)C1N=C2c3ccccc3N=C(SCC(=O)NCCc3ccc(S(N)(=O)=O)cc3)N2C1=O (stereo not drawn)	0	-1	-6	1	-1	0	.
Cc1cccc(Cn2c(N3CCN(CCO)CC3)nc3c2c(=O)[nH]c(=O)n3C)c1	-2	0	7	4	2	-1	.
N#C/C(=C/c1cccn1-c1cccc(C(=O)O)c1)c1ccc(F)cc1	-6	.	.	10	.	45*	>38
COc1ccc(NC(=O)CN(C)S(=O)(=O)c2cccc3nsnc23)cc1OC	1	-4	-11	.	-4	2	.
COc1ccc(CCNC(=O)CSc2ccsc2[N+](=O)[O-])c(OC)c1	-3	-2	-2	-4	2	-4	.
COc1cc(/C=C2\SC(c3ccc(C)cc3)=NC2=O)cc(OC)c1O	4	1	4	3	-1	0	.
FC(F)=C(F)CCSc1ncn[nH]1	-1	3	4	-7	1	-5	.
NS(=O)(=O)c1ccc(NC2=CC(=O)C(=O)c3ccccc32)cc1	3	5	-83	.	-3	92*	2.6*
CC(C)(C)OC(=O)N/N=C\c1ccc(OC(=O)c2ccco2)cc1	-2	26	9	.	0	43*	>38
O=C1c2ccccc2-c2nnc(-c3ccc(F)cc3)cc21	-5	1	-2	5	4	.	.
O=C(OCC#CCSc1nnc(-c2cccc3ccccc23)o1)c1ccc2ccccc2c1	-4	1	-11	20	-3	.	.
Cc1ccc(CSc2nnc(-c3cccnc3)o2)cc1	-1	7	1	-81	2	-2	.
Cc1[nH][nH]c(=O)c1C(c1ccc(-c2ccccc2C(=O)O)o1)c1c(C)[nH][nH]c1=O	-4	-3	-200	1	-1	96*	0.49*
COc1ccc(C2=NC(C)(C)Cc3cc(OC)c(OC)cc32)cc1OC	-2	2	6	-4	-2	.	.
Cc1oc2c(c1C(=O)O)C(=O)c1ccccc1C2=O	-2	-2	-54	3	-1	68*	.
O=C1c2ccccc2C(=O)c2c1cccc2N1CCCC1	2	25	-36	7	1	16	.
